In the supplement of paper PMC10849652:
Of roughly 8,800 targets only a part is listed; those with a hit were picked by preference. About 0.5% of all pairs of compound and target were hits.

Columns and labels:
Test in all cases: log2 fold change, soluble protein after heating vs DMSO (PISA); higher = thermal stabilisation; K562 lysate, 10 uM; active = over 0.2 and 3.5 SD of the protein, either way, in both replicates (recomputed)
nilotinib = compound: Cc1cn(-c2cc(NC(=O)c3ccc(C)c(Nc4nccc(-c5cccnc5)n4)c3)cc(C(F)(F)F)c2)cn1 [nilotinib]
Method in brief: (§1)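 Thermal stability, expressed as log-two fold change relative to solvent controls, is given from duplicates. Crude K562 extract in PBS pH 7.4 with 1 mM MgCl2, at 1 mg/mL protein, was treated with 10 μM compound for 30 min and heated in aliquots for 3 min across 48°C-58°C. After pooling, adjustment to 0.5% NP-40 at 4°C and centrifugation at 21,000xg for 90 min, supernatant protein was measured by TMTpro 16plex LC-MS/MS with channel sums equalised.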

[1] = compound: Cc1nc(Nc2n[nH]c3c2CN(C(=O)N[C@H](CN(C)C)c2ccccc2)C3(C)C)c2sccc2n1
Method in brief: as §1

dasatinib = compound: Cc1nc(Nc2ncc(C(=O)Nc3c(C)cccc3Cl)s2)cc(N2CCN(CCO)CC2)n1 [dasatinib]
Method in brief: as §1

[2] = compound: Cc1ncc(-c2ccnc(Nc3ccc(S(C)(=O)=O)cc3)n2)n1C(C)C
Method in brief: as §1

[3] = compound: Cn1cc(-c2ccc3c(c2)CCN3C(=O)Cc2cccc(C(F)(F)F)c2)c2c(N)ncnc21
Method in brief: as §1

quisinostat = compound: Cn1cc(CNCC2CCN(c3ncc(C(=O)NO)cn3)CC2)c2ccccc21 [quisinostat]
Method in brief: as §1

tipifarnib = compound: Cn1cncc1[C@@](N)(c1ccc(Cl)cc1)c1ccc2c(c1)c(-c1cccc(Cl)c1)cc(=O)n2C [tipifarnib]
Method in brief: as §1

[4] = compound: NC(=O)Nc1cc(-c2cccc(F)c2)sc1C(=O)N[C@H]1CCCNC1
Method in brief: as §1

[5] = compound: NC(=O)c1cnc(N[C@@H]2CCCC[C@@H]2N)nc1Nc1cccc(-n2nccn2)c1
Method in brief: as §1

[6] = compound: NC1(c2ccc(-c3nc4ccn5c(=O)[nH]nc5c4cc3-c3ccccc3)cc2)CCC1
Method in brief: as §1

[7] = compound: NCC(=O)Nc1ccc(-n2nc(C(F)(F)F)cc2-c2ccc3c(ccc4ccccc43)c2)cc1
Method in brief: as §1

vorinostat = compound: O=C(CCCCCCC(=O)Nc1ccccc1)NO [vorinostat]
Method in brief: as §1

silmitasertib = compound: O=C(O)c1ccc2c(c1)nc(Nc1cccc(Cl)c1)c1ccncc12 [silmitasertib]
Method in brief: as §1

[8] = compound: O=C1NC(=O)C(c2cnc3ccccn23)=C1c1cn2c3c(cc(F)cc13)CN(C(=O)N1CCCCC1)CC2
Method in brief: as §1

entospletinib = compound: c1cn2cc(-c3ccc4cn[nH]c4c3)nc(Nc3ccc(N4CCOCC4)cc3)c2n1 [entospletinib]
Method in brief: as §1

Measured: log2 fold change

TBCE (UniProt Q15813)
inactive: nilotinib -0.001 | [1] -0.008 | dasatinib -0.012 | [2] -0.01 | [3] 0.049 | quisinostat -0.025 | tipifarnib -0.005 | [4] 0.033 | [5] 0.015 | [6] -0.041 | [7] -0.029 | silmitasertib 0.018 | [8] -0.025 | entospletinib 0.021
active: vorinostat -0.27

TTC4 (UniProt O95801)
Sequence of UniProt O95801 (O95801 whole entry, looked up): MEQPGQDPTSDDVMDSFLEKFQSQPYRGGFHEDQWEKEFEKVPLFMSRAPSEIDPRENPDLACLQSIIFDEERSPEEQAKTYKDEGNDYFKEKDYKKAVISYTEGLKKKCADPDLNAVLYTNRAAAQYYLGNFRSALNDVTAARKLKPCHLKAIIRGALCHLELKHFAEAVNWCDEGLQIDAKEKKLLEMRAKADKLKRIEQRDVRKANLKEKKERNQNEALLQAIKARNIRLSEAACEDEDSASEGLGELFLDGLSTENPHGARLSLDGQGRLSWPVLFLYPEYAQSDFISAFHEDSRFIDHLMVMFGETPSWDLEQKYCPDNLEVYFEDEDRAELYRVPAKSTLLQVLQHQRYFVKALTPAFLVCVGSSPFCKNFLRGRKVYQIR
inactive: nilotinib -0.04 | [1] -0.034 | dasatinib 0.025 | [2] -0.018 | [3] 0.012 | quisinostat -0.07 | tipifarnib -0.01 | [4] 0.025 | [5] 0.023 | [6] -0.018 | [7] 0.013 | silmitasertib 0.022 | [8] -0.009 | entospletinib 0
active: vorinostat -0.498

TPM4 isoform 2 (UniProt P67936)
inactive: nilotinib 0.052 | [1] -0.048 | dasatinib 0.059 | [2] 0.076 | [3] -0.011 | quisinostat 0.122 | tipifarnib 0.024 | [4] -0.039 | [5] 0.029 | [6] 0.02 | [7] 0.02 | vorinostat 0.082 | silmitasertib -0.016 | [8] -0.014 | entospletinib 0.02

TTK (UniProt P33981)
inactive: nilotinib 0.007 | [1] 0.236 | dasatinib -0.014 | [2] 0.185 | [3] 0.013 | quisinostat -0.062 | tipifarnib -0.147 | [4] 0.034 | [5] -0.001 | [6] -0.057 | [7] -0.009 | vorinostat -0.183 | silmitasertib 0.004 | [8] -0.03 | entospletinib -0.039

TRIM44 (UniProt Q96DX7)
Sequence of UniProt Q96DX7 (Q96DX7 whole entry, looked up): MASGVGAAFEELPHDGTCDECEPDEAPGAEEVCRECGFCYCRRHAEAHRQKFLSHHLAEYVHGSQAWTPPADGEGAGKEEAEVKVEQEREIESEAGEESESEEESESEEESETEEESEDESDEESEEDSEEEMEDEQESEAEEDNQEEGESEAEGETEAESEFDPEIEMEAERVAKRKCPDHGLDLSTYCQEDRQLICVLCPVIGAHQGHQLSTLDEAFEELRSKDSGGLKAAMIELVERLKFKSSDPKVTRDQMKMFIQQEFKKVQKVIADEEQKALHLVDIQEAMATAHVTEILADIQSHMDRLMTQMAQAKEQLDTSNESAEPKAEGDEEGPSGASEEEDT
inactive: nilotinib -0.016 | [1] 0.001 | dasatinib 0.073 | [2] -0.036 | [3] -0.008 | quisinostat 0.035 | tipifarnib 0.006 | [4] 0.023 | [5] -0.011 | [6] 0.044 | [7] 0.024 | vorinostat -0.031 | silmitasertib 0.062 | [8] -0.015 | entospletinib -0.051

TXNRD2 (UniProt Q9NNW7)
Sequence of UniProt Q9NNW7 (Q9NNW7 whole entry, looked up): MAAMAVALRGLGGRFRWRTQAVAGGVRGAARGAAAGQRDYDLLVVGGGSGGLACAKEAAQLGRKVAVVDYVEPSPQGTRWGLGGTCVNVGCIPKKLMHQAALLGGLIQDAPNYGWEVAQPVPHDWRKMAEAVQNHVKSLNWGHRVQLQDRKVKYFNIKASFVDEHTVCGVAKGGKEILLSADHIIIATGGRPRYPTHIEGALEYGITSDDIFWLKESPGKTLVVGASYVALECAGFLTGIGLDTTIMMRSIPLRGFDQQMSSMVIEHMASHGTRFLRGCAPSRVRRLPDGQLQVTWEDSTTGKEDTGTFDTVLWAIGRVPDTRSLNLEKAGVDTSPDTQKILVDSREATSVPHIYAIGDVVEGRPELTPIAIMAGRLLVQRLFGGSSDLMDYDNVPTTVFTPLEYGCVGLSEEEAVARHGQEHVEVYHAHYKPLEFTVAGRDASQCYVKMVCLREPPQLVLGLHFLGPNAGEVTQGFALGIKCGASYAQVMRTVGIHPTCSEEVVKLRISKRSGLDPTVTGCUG
inactive: nilotinib 0.063 | [1] 0.008 | dasatinib 0.039 | [2] 0.071 | [3] 0.015 | quisinostat -0.017 | tipifarnib -0.005 | [4] -0.023 | [5] -0.006 | [6] -0.05 | [7] -0.016 | vorinostat 0.125 | silmitasertib -0.025 | [8] 0.029 | entospletinib 0.023

TRAPPC12 (UniProt Q8WVT3)
active: vorinostat -0.258
inactive: nilotinib -0.007 | [1] 0.025 | dasatinib 0.024 | [2] -0.05 | [3] 0.038 | quisinostat 0.003 | tipifarnib 0.039 | [4] -0.018 | [5] -0.007 | [6] 0.013 | [7] 0.032 | silmitasertib 0.005 | [8] 0.043 | entospletinib -0.001

TUBB6 (UniProt Q9BUF5)
Sequence of UniProt Q9BUF5 (Q9BUF5 whole entry, looked up): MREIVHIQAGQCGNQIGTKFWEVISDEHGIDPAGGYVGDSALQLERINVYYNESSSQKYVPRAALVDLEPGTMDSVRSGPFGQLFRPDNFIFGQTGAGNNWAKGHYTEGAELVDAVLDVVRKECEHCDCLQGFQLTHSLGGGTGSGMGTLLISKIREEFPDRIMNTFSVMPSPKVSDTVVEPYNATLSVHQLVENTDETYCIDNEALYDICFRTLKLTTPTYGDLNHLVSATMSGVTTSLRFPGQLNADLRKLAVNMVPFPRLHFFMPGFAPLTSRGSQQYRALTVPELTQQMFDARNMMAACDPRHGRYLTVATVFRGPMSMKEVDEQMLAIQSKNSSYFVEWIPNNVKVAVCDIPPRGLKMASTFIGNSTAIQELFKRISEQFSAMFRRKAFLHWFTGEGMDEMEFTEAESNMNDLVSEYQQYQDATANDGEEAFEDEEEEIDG
inactive: nilotinib -0.002 | [1] -0.023 | dasatinib -0.031 | [2] 0.006 | [3] -0.006 | quisinostat -0.028 | tipifarnib 0.021 | [4] 0.022 | [5] -0.001 | [6] 0.004 | [7] 0.013 | silmitasertib 0.04 | [8] 0.013 | entospletinib 0.004
active: vorinostat -0.558

UBXN6 (UniProt Q9BZV1)
Sequence of UniProt Q9BZV1 (Q9BZV1 whole entry, looked up): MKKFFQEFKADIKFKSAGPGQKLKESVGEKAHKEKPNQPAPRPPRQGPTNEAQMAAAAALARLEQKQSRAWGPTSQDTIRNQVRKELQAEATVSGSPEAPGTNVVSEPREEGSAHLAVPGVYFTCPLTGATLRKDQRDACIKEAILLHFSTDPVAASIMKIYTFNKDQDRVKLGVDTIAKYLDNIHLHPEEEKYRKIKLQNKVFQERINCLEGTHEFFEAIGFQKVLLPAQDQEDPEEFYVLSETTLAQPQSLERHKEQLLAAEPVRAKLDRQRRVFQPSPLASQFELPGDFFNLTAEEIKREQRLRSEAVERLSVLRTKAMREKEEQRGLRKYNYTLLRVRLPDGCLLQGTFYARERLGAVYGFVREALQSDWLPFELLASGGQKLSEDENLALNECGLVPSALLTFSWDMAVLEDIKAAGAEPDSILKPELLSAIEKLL
active: vorinostat -0.28
inactive: nilotinib -0.033 | [1] 0.042 | dasatinib 0.017 | [2] -0.065 | [3] 0.046 | quisinostat 0.028 | tipifarnib 0.016 | [4] 0.013 | [5] 0.068 | [6] -0.013 | [7] 0.04 | silmitasertib 0.018 | [8] -0.026 | entospletinib -0.009

TBL2 (UniProt Q9Y4P3)
Sequence of UniProt Q9Y4P3 (Q9Y4P3 whole entry, looked up): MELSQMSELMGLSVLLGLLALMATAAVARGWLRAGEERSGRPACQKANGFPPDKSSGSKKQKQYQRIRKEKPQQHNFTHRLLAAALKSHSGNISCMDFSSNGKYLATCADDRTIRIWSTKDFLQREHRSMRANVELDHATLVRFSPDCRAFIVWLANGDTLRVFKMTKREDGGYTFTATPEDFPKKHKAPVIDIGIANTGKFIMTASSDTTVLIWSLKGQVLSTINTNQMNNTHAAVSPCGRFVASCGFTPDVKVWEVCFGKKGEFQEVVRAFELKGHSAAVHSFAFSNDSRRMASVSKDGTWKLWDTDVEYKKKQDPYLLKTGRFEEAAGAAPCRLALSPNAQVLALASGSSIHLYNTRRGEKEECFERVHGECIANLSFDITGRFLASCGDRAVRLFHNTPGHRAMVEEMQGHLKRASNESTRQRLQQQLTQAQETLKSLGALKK
inactive: nilotinib -0.025 | [1] -0.043 | dasatinib -0.008 | [2] -0.004 | [3] 0.014 | quisinostat -0.031 | tipifarnib -0.06 | [4] -0.007 | [5] 0.003 | [6] -0.037 | [7] -0.035 | silmitasertib -0.007 | [8] -0.035 | entospletinib 0.02
active: vorinostat -0.292

UBR1 (UniProt Q8IWV7)
active: vorinostat -0.239
inactive: nilotinib -0.022 | [1] 0.01 | dasatinib -0.012 | [2] 0.013 | [3] 0.046 | quisinostat -0.093 | tipifarnib 0.007 | [4] 0.021 | [5] -0.006 | [6] -0.021 | [7] -0.04 | silmitasertib 0.025 | [8] 0.008 | entospletinib -0.024

THADA (UniProt Q6YHU6)
active: vorinostat -0.456
inactive: nilotinib 0.009 | [1] 0.012 | dasatinib -0.048 | [2] 0.008 | [3] 0.027 | quisinostat -0.115 | tipifarnib -0.011 | [4] 0.053 | [5] 0.007 | [6] 0.002 | [7] 0.009 | silmitasertib 0.013 | [8] 0.015 | entospletinib 0.006

TCF3 (UniProt P15923)
inactive: nilotinib 0.028 | [1] -0.118 | dasatinib -0.018 | [2] -0.057 | [3] -0.139 | quisinostat 0.006 | tipifarnib -0.245 | [4] 0.055 | [5] -0.019 | [6] -0.003 | [7] -0.007 | vorinostat -0.141 | silmitasertib -0.031 | [8] 0 | entospletinib -0.03

TELO2 (UniProt Q9Y4R8)
active: vorinostat -0.361
inactive: nilotinib -0.012 | [1] -0.014 | dasatinib -0.082 | [2] -0.021 | [3] 0.035 | quisinostat -0.057 | tipifarnib -0.013 | [4] 0.058 | [5] 0.003 | [6] -0.03 | [7] 0.003 | silmitasertib 0.117 | [8] 0.011 | entospletinib 0.011

TMPO (UniProt P42166)
active: vorinostat -0.569
inactive: nilotinib 0.05 | [1] -0.178 | dasatinib -0.069 | [2] -0.036 | [3] 0.029 | quisinostat -0.041 | tipifarnib -0.018 | [4] 0.035 | [5] 0.031 | [6] -0.006 | [7] 0.037 | silmitasertib -0.057 | [8] 0.009 | entospletinib -0.029

TECR (UniProt Q9NZ01)
Sequence of UniProt Q9NZ01 (Q9NZ01 whole entry, looked up): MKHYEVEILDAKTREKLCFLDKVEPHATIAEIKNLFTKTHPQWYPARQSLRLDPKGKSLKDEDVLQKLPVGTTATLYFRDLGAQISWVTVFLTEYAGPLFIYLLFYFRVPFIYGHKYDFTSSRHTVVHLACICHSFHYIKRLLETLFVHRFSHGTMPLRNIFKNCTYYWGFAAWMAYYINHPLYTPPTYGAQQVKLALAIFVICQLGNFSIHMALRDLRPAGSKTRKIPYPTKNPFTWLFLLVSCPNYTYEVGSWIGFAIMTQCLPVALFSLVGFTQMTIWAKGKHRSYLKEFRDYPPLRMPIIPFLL
inactive: nilotinib -0.06 | [1] 0.018 | dasatinib -0.062 | [2] -0.011 | [3] -0.043 | quisinostat -0.024 | tipifarnib -0.09 | [4] 0.041 | [5] -0.009 | [6] -0.047 | [7] -0.031 | vorinostat 0.024 | silmitasertib 0.076 | [8] 0.032 | entospletinib 0.033

TDRD3 isoform 3 (UniProt Q9H7E2)
Sequence of UniProt Q9H7E2 (Q9H7E2 whole entry, looked up): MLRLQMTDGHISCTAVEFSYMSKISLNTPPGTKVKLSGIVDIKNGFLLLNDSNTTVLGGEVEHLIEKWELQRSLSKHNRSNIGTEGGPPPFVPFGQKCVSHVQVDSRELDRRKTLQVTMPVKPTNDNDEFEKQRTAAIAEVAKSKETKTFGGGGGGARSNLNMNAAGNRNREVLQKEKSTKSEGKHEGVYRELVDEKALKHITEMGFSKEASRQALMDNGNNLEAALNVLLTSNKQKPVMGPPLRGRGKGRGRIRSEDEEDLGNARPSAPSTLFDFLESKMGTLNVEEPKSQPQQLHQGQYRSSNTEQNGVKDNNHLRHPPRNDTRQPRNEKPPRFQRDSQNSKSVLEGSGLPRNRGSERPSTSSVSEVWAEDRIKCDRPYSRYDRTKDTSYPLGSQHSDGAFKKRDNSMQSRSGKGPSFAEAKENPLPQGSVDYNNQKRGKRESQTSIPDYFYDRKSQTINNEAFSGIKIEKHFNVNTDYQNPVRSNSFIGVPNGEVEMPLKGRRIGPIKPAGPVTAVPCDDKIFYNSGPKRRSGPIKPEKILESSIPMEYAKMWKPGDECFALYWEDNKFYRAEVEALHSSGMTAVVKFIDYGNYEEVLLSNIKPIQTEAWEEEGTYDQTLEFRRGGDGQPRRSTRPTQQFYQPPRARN
inactive: nilotinib 0.261 | [1] -0.04 | dasatinib 0.033 | [2] 0.17 | [3] 0.01 | quisinostat -0.023 | tipifarnib -0.152 | [4] 0.042 | [5] 0.014 | [6] 0.064 | [7] 0.23 | vorinostat -0.016 | silmitasertib -0.03 | [8] 0.008 | entospletinib -0.041

TRAPPC10 (UniProt P48553)
Sequence of UniProt P48553 (P48553 whole entry, looked up): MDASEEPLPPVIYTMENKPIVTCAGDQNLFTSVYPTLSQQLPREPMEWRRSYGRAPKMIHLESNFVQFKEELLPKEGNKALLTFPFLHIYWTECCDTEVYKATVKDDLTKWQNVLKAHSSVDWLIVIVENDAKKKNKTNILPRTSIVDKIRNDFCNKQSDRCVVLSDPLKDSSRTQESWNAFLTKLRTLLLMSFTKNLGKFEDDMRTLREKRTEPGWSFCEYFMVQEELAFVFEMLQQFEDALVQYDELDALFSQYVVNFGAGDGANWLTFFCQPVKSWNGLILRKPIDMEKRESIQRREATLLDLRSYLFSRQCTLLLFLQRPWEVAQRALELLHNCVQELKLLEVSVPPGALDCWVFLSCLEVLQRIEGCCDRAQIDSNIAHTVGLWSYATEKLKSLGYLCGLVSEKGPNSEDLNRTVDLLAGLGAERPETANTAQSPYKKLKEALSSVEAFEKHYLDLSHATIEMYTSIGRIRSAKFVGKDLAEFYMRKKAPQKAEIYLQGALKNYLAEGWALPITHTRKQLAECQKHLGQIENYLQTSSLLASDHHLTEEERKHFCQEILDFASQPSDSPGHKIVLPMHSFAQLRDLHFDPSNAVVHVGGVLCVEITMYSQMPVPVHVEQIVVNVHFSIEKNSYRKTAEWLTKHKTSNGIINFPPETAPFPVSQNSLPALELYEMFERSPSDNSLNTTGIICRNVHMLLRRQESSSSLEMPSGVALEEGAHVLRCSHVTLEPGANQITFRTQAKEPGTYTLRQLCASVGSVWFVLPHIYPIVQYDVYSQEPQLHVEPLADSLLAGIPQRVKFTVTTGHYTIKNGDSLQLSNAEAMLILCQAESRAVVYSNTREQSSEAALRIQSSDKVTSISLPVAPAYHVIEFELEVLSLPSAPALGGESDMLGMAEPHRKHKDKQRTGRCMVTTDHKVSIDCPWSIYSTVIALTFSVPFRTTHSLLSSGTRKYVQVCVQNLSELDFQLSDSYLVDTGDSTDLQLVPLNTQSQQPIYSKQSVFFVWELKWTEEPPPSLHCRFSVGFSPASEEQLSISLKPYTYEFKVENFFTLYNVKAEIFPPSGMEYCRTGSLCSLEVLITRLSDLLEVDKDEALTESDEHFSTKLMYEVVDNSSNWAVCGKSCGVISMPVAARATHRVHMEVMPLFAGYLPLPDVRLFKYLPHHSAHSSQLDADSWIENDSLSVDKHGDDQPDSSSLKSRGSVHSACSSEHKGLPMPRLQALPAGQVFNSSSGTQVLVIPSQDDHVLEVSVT
inactive: nilotinib 0.008 | [1] 0 | dasatinib 0.011 | [2] -0.003 | [3] 0.02 | quisinostat -0.006 | tipifarnib 0.011 | [4] 0.035 | [5] 0.026 | [6] -0.05 | [7] 0.015 | silmitasertib 0.005 | [8] 0.049 | entospletinib 0
active: vorinostat -0.248

UGDH (UniProt O60701)
active: dasatinib 0.217
inactive: nilotinib 0.008 | [1] -0.012 | [2] 0.009 | [3] -0.034 | quisinostat 0.019 | tipifarnib 0.007 | [4] 0.039 | [5] -0.01 | [6] 0.006 | [7] 0.039 | vorinostat -0.206 | silmitasertib 0.001 | [8] 0.01 | entospletinib -0.01

UBL4A (UniProt P11441)
Sequence of UniProt P11441 (P11441 whole entry, looked up): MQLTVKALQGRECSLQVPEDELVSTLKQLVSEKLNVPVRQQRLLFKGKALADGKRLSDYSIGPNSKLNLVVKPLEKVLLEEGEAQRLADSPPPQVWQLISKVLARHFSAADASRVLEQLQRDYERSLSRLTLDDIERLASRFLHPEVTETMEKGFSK
inactive: nilotinib -0.005 | [1] -0.013 | dasatinib 0.052 | [2] -0.037 | [3] 0.036 | quisinostat 0.157 | tipifarnib -0.024 | [4] 0.02 | [5] 0.007 | [6] 0.016 | [7] -0.036 | vorinostat -0.016 | silmitasertib 0.04 | [8] 0.007 | entospletinib -0.011

TUBGCP2 isoform 4 (UniProt Q9BSJ2)
active: vorinostat -0.32
inactive: nilotinib -0.016 | [1] 0.012 | dasatinib -0.058 | [2] 0.012 | [3] 0.064 | quisinostat -0.091 | tipifarnib -0.001 | [4] 0.037 | [5] 0 | [6] -0.016 | [7] 0.03 | silmitasertib 0.051 | [8] 0.046 | entospletinib 0.042
